# Reference: PubChem BioAssay AID1851 (National Center for Advancing Translational Sciences (NCATS), 2009)
# “And” between values parts separate entries of the source, which are not always exact repeats. Identical values can stand only once. Out of some 16,000 compounds screened, about 5,700 (36%) were called active. About 24% were inconclusive and are not listed. Calls follow the shape of the dose curve; as a rule, active = well fitted curve in the direction sought with a large enough effect; inconclusive = small, poorly fitted or top-dose-only effect, or effect the other way; inactive = no such curve, though single readings can be large or run the other way. The list shows a part of the results. Square brackets hold non-standard residues; d marks the D form. Peptide text beside a SMILES is read from it. * marks the point of attachment. ξ: configuration not given here. Cbz = O=C(OCc1ccccc1)*; OBn = c1ccc(CO*)cc1; ξP = O=C(O)C1CCCN1
# Molecular target: Cytochrome P450 1A2 (Homo sapiens) (UniProt P05177)
# Experiment: Cytochrome panel assay with activity outcomes
# Conditions: recombinant CYP, pro-luciferin dealkylation, luminescence, p450-cyp1a2; series mostly up to 57.1 µM
# % is scaled to controls: 0 for no effect and ±100 for the full control effect.
# Chain of Cytochrome P450 1A2 (Homo sapiens) (P05177 whole entry, looked up): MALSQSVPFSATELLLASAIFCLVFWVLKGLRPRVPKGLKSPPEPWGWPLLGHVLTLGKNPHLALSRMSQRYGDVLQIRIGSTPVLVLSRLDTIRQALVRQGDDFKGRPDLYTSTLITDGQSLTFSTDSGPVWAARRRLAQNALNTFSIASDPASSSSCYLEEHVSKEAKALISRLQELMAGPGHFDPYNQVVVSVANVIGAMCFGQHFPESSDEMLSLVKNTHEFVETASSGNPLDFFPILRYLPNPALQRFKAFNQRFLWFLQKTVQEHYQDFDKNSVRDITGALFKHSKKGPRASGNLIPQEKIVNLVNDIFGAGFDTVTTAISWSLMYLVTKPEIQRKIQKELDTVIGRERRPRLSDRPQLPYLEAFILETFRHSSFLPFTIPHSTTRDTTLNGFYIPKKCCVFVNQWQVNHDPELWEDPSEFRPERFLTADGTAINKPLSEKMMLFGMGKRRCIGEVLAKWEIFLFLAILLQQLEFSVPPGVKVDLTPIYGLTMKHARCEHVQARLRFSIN
Structure (SMILES),"activity, negative = inhibition",AC50
CCOC(=O)C1(C(=O)O)NC(=O)CC1c1ccccc1 (configuration not stated),–,inactive
O=C(O)c1cccnc1SCC(=O)N1CCCCCC1,–,inactive
OCC1CCCN(Cc2ccc(-c3ccccc3)cc2)C1 (configuration not stated),–,inactive
CC(=O)O[C@H]1CC[C@@]2(C)C(=CC[C@@H]3[C@@H]4CC[C@H](c5cc(C(F)(F)F)n(C(C)=O)n5)[C@]4(C)CC[C@@H]32)C1,-13.7% [at 11.4 µM] (inactive),–
Cc1noc(C)c1C(=O)N1CCC2(CC1)CCN(c1ccncc1)CC2,–,inactive
CCOC(=O)Cn1c(-c2ccccc2)nc2ccccc2c1=O,–,0.447 µM (active)
O=C1[C@H]2[C@H]3[C@H](O)[C@H](O)C/C(=N/OC[C@@H](O)COCc4ccco4)[C@H]3CC[C@@H]2C(=O)N1Cc1ccccc1,-10.7% [at 11.4 µM] (inactive),–
CC(C)OC(=O)C(C)(C)Oc1ccc(C(=O)c2ccc(Cl)cc2)cc1,–,5.01 µM (active)
O=S(=O)(O)c1cc(O)c2c(N=Cc3ccccc3O)cc(S(=O)(=O)O)cc2c1,-23.7% [at 2.29 µM] (inactive),–
Cc1nnc(SCC2=C(C(=O)O)N3C(=O)[C@@H](NC(=O)Cn4cnnn4)[C@@H]3SC2)s1,–,inactive
CCN1C(=O)[C@H]2[C@H]3[C@H](O)[C@H](O)C/C(=N/NC(=O)OCc4ccccc4)[C@@H]3CC[C@@H]2C1=O,-2.34% [at 11.4 µM] (inactive),–
O=c1c[n+](CCCC[n+]2cc(=O)o[nH]2)[nH]o1,2.3% [at 11.4 µM] (inactive),–
O=C1OCCC=C1[C@@H](O)CCc1ccccc1,-0.0227% [at 11.4 µM] (inactive),–
CCOCCCNC(=O)C1CCN(S(=O)(=O)N2CC(C)CC(C)C2)CC1 (configuration not stated),–,inactive
CN(C)CCN1C(=O)C(O)=C(C(=O)c2cc3ccccc3o2)C1c1cccc(Br)c1 (configuration not stated),–,inactive
Cc1ccccc1-c1ccc2ncnc(N(C)C)c2c1,–,0.631 µM (active)
NCc1ccccc1CC(=O)N[C@@H]1C(=O)N2C(C(=O)O)=C(CSc3nnnn3CC(=O)O)CS[C@@H]12,–,inactive
O=c1cc(-c2ccccc2)[nH]c2nc(Cl)ccc12,–,0.398 µM (active)
CCOc1ccc2c(c1)nc(SCC(=O)c1ccc(Br)s1)n2C,–,2.24 µM (active)
Cc1sc(NC(=O)C2CCCCC2C(=O)O)c(C(N)=O)c1C (configuration not stated),–,inactive
COc1ccccc1CNc1ccnc(-c2c(C)noc2C)n1,–,0.398 µM (active)
COc1ccc(COC(=O)N/N=C2/C[C@@H](O)[C@@H](O)[C@@H]3[C@@H]4C(=O)N([C@@H](C)c5ccccc5)C(=O)[C@H]4CC[C@@H]23)cc1,-1.59% [at 11.4 µM] (inactive),–
CCC(=O)NCc1c(Cl)cccc1-n1cccc1,–,14.1 µM (active)
Cc1ccc(/C=N/n2c(-c3cccs3)n[nH]c2=S)cc1,–,0.282 µM (active)
CNCCCC1c2ccccc2C=Cc2ccccc21,–,inactive

Structure (SMILES),"activity, negative = inhibition",AC50
COc1ccccc1-c1ccc2ncnc(N(C)C)c2c1,–,1.26 µM (active)
CCCCNC(=O)C1CC(=O)N(CCC(C)C)C1 (configuration not stated),–,inactive
N#Cc1c(Cl)cccc1-n1ccnc1,–,1 µM (active)
COc1ccccc1C(=O)O/N=C1/CCCc2c1ccc(OC)c2[N+](=O)[O-],–,0.447 µM (active)
COc1ccc(NC(=O)C(F)(F)F)cc1OC,–,12.6 µM (active)
CCOC(=O)Cn1c(CN(Cc2ccccc2)Cc2ccccc2)nc2c1c(=O)[nH]c(=O)n2C,–,inactive
O=C(CN1CCN(c2ncccn2)CC1)NCCC1=CCCCC1,–,1.58 µM (active)
CCn1c2ccccc2c2cc(NS(=O)(=O)c3ccccc3C)ccc21,–,3.16 µM (active)
Cc1ccc(S(=O)(=O)n2c3ccccc3c3nnc(C(=O)c4ccccc4)nc32)cc1,-2.9% [at 11.4 µM] (inactive),–
Cc1cc(C2C(C#N)=C(N)Oc3n[nH]c(C)c32)c(C)s1 (configuration not stated),–,15.8 µM (active)
CCN(CC)c1nc(Nc2ccccc2)nc(Oc2ccc(C(=O)OC)cc2)n1,–,12.6 µM (active)
CC(=O)[C@H]([C@@H](c1ccccc1)N1CCOCC1)N1CCOCC1,2.19% [at 11.4 µM] (inactive),–
CN(C)CCn1nnnc1SCC1=C(C(=O)O)N2C(=O)[C@@H](NC(=O)Cc3csc(N)n3)[C@@H]2SC1,-6.52% [at 25.6 µM] (inactive),–
Cc1c(CCC(C)C)c(-n2ccnc2C)n2c(nc3ccccc32)c1C#N,–,inactive
COCCNC(=O)CSc1ncnc2sccc12,–,inactive
COc1ccc(OC)c(C2CC(=O)C3=C(C2)NC(=O)CC3c2ccc(O)c(OC)c2)c1 (configuration not stated),–,inactive
C/C(=N\OC(=O)NC1CCCCC1)c1sc(-c2ccccc2)nc1C,–,7.08 µM (active)
Cc1cc(OC(=O)c2ccc(Cl)cc2)cc(=O)n1C,–,25.1 µM (active)
CCOC(=O)c1c(C)nc2sc3c(=O)n(-c4ccc(C(C)=O)cc4)nnc3c2c1-c1ccc(Cl)cc1,–,inactive
Cn1cc(-c2nc3cnc(N4CCNCC4)nc3n(C3CC3)c2=O)c2ccccc21,–,12.6 µM (active)
CSc1nsc(SC)c1NC(=O)Nc1ccccn1,–,2.51 µM (active)
CCSc1nc2sc3c(c2c(=O)[nH]1)CC(C)(CC)OC3 (configuration not stated),–,inactive
CCOc1cc(C2CC(=O)c3c(ccc4ccccc34)N2)ccc1O (configuration not stated),–,inactive
CCNc1ncc2nc(-c3ccccc3)c(=O)n(CCOC)c2n1,–,3.16 µM (active)
CC(C)c1cccc2cc3c(nc12)-c1cccc(=O)n1C3,–,0.501 µM (active)

Structure (SMILES),"activity, negative = inhibition",AC50
Cn1c(C(=O)O)c(CC(=O)NCC2COc3ccccc3O2)c2ccccc21 (configuration not stated),–,inactive
Cc1[nH]c2ccccc2c1-c1cc(-c2cc(-c3c(C)[nH]c4ccccc34)nc(N)n2)nc(N)n1,–,0.398 µM (active)
CC(=O)Nc1ccc(-c2cc(-c3ccc(NC(C)=O)cc3)nc(-c3ccccc3)n2)cc1,–,inactive
COC(=O)[C@@]1(Cc2ccc(OC)cc2)[C@H]2c3cc(C(=O)N4CCCC4)n(Cc4ccc(C(F)(F)F)nc4)c3C[C@H]2CN1C(=O)c1ccccc1,–,inactive
CC(C)CC(=O)Nc1ccc2c(c1)oc1ccccc12,–,0.794 µM (active)
CCc1cc2c(nc1CC)CCN(CC/C(C)=N/O[C@@H]1O[C@H](COC(C)=O)[C@H](OC(C)=O)[C@H](OC(C)=O)[C@H]1OC(C)=O)C2,0.132% [at 11.4 µM] (inactive),–
O=C(O)[C@H]1CCCN(CCC=C(c2ccccc2)c2ccccc2)C1,–,inactive
COc1ccccc1CN1CCC2(CC1)CCN(C(=O)c1c(C)noc1C)CC2,–,inactive
CC1(C)NC(=O)N(c2ccc([N+](=O)[O-])c(C(F)(F)F)c2)C1=O,–,3.16 µM (active) and 2.51 µM (active)
Cc1cc(NC(=O)Nc2ccc(N(C)C)cc2)c2cc(F)cc(F)c2n1,–,0.126 µM (active)
Fc1ccc(CSc2nnc(-c3cc4c(s3)-c3ccccc3CC4)o2)cc1,–,2.24 µM (active)
Cc1ccccc1OCCNC(=O)c1ccccc1Sc1ccccc1C#N,–,14.1 µM (active)
CCn1cc(C(=O)O)c(=O)c2cc(F)c(N3CCN[C@@H](C)C3)c(F)c21,–,inactive
CC(=O)NCCNc1nc(-c2c(C)noc2C)nc2ccccc12,–,1.58 µM (active)
CN1CCCC2(CCN(C(=O)c3cnccn3)CC2)C1,–,inactive
Cc1ccc(-c2ccc(=O)n(CC(=O)NCCN3CCCCC3C)n2)cc1 (configuration not stated),–,inactive
CC(C)(C)C1CCC(OCC(O)CN2CCN(c3ccccc3)CC2)CC1 (configuration not stated),–,inactive
CN(C)c1cc(-c2cccc(NS(C)(=O)=O)c2)ncn1,–,1.26 µM (active)
CCC/C=C(\CCC)C(NS(=O)(=O)CC12CCC(CC1=O)C2(C)C)c1ccc(C(=O)OC)cc1 (configuration not stated),–,inactive
Cc1cc(C)n2nc(-c3sccc3-n3cccc3)cc2n1,–,5.01 µM (active)
N[C@@H](C(=O)O)c1ccc(C(=O)O)c(C(=O)O)c1,–,inactive
COC(=O)[C@@]1(Cc2ccc(F)cc2)[C@H]2c3cc(C(=O)N4CCCC4)n(Cc4ccc(Cl)c(C(F)(F)F)c4)c3C[C@H]2CN1C(=O)c1ccccc1,–,inactive
[N-]=[N+]=Nc1ccc(C(=O)CSC[C@@H](NC(=O)CC[C@@H](N)C(=O)O)C(=O)NCC(=O)O)cc1,–,inactive
CCC/C=C(\CCC)C(NC(=O)Oc1ccc(F)cc1)c1ccc(C(=O)OC)cc1 (configuration not stated),–,inactive
CCOC(=O)C1C(=O)C=C(/C=C/c2ccccc2)CC1c1ccc(Cl)cc1 (configuration not stated),–,5.01 µM (active)

Structure (SMILES),"activity, negative = inhibition",AC50
O=C(CNC(=O)OCc1ccccc1)NCC(=O)N1CCCC1C(=O)OCc1ccccc1 (stereo not drawn) (Cbz-Gly-Gly-[ξP]-OBn),–,inactive
Cc1ccc(C(=O)O)cc1N1C(=O)c2cccc3cc(Br)cc(c23)C1=O,–,inactive
O=C(OCc1ccccn1)c1ccc(COc2ccccc2Cl)o1,–,7.08 µM (active)
CCn1ccc(C(=O)NC2C(=O)N3C(C(=O)O)=C(C)CSC23)n1 (configuration not stated),–,inactive
CCCOc1ccc(-c2nc(N)n[nH]2)cc1,–,15.8 µM (active)
CCNc1ncc2nc(-c3ccccc3)c(=O)n(CCC#N)c2n1,–,3.16 µM (active)
CCC[C@@H]1O[C@@H]2C[C@@H]3[C@H]4CCC5=CC(=O)C=C[C@@]5(C)[C@H]4[C@H](O)C[C@@]3(C)[C@@]2(C(=O)CO)O1,-1.55% [at 25.6 µM] (inactive),–
N#Cc1cccc(NC(=O)N2CCC3(CC2)CCN(C(=O)c2cccc(F)c2)CC3)c1,–,inactive
O=C(c1cccc(F)c1)N1CCC[C@@]2(CCN(c3ccccc3)C2)C1,–,inactive
CCCCN1C(=O)NC(NC(=O)c2ccco2)(C(F)(F)F)C1=O (configuration not stated),–,inactive
CO/N=C\C[C@@H]1C=C[C@H](OC(C)=O)[C@H](COC(C)=O)O1,-9.17% [at 11.4 µM] (inactive),–
CC(Cc1ccccc1)N/C=C1\CC(=O)NC1=O (configuration not stated),–,inactive
c1ccc2oc(C3=NCCN3)cc2c1,–,5.01 µM (active)
CCC1=NN(C(=O)CCc2ccccc2)C(O)(C(F)(F)F)C1 (configuration not stated),–,11.2 µM (active)
Nc1nnnn1/N=C\c1ccc(Cl)c([N+](=O)[O-])c1,–,5.01 µM (active)
Clc1cccc(Nc2nnc(-c3ccccc3)c3ccccc23)c1,–,1.26 µM (active)
Nc1ncnc2nc(N3CCN(CCO)CC3)[nH]c12,-1.17% [at 2.29 µM] (inactive),–
CC(C)NC(=O)N1CCC2(CC1)CCN(C(=O)c1ccncc1)CC2,–,inactive
CN(C)S(=O)(=O)Oc1ccsc1C(=O)Nc1ccc(Cl)cc1,–,0.891 µM (active)
CCOc1ccc(-n2c(SCC(=O)Nc3ccccc3C)n[nH]c2=O)cc1,–,inactive
COc1ccc(CNc2nc(-c3ccccc3CN(C)C)nc3ccccc23)c(OC)c1,–,10 µM (active)
O=C(O)C1CCC(=O)N(C2CC2)C1c1ccccc1 (configuration not stated),–,inactive
